# PubChem BioAssay (Tox21)
# Records with an inconclusive call do not appear. Activity calls are given as the source filed them. Unless noted, calls come from the whole dose curve; as a rule, active = well fitted cell-killing curve with a large enough effect in the repeat runs; inconclusive = weak or mixed curves, or effect the other way; inactive = no such curve, though single readings can be large or run the other way.
# Target: Progesterone receptor (Homo sapiens) (UniProt P06401)
# Test: qHTS assay to identify small molecule antagonists of the progesterone receptor (PR) signaling pathway (AID 1346795; active = well fitted inhibition curve with a large enough effect in the signal ratio in the repeat runs, not every such curve was filed as active; the % refers to the signal ratio)
# Conditions: PR-UAS-bla HEK293T, beta-lactamase FRET ratio, 16 h; series mostly up to 92.4 µM; activity change, negative = inhibition: at the top concentration
# Summary of the method: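 Beta-lactamase reporter, HEK293T PR-UAS-bla line; 2% charcoal-stripped FBS; 6 hr pre-incubation, 37C/5% CO2. Compound + R5020 1 nM final, 16 hr. LiveBLAzer B/G FRET substrate, 2 hr RT; fluorescence intensity read.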
# % is set by controls: 0 for no effect and ±100 for the full control effect; potency is the fitted concentration of half-maximal effect.
# Chain of Progesterone receptor (Homo sapiens) (P06401 whole entry, looked up): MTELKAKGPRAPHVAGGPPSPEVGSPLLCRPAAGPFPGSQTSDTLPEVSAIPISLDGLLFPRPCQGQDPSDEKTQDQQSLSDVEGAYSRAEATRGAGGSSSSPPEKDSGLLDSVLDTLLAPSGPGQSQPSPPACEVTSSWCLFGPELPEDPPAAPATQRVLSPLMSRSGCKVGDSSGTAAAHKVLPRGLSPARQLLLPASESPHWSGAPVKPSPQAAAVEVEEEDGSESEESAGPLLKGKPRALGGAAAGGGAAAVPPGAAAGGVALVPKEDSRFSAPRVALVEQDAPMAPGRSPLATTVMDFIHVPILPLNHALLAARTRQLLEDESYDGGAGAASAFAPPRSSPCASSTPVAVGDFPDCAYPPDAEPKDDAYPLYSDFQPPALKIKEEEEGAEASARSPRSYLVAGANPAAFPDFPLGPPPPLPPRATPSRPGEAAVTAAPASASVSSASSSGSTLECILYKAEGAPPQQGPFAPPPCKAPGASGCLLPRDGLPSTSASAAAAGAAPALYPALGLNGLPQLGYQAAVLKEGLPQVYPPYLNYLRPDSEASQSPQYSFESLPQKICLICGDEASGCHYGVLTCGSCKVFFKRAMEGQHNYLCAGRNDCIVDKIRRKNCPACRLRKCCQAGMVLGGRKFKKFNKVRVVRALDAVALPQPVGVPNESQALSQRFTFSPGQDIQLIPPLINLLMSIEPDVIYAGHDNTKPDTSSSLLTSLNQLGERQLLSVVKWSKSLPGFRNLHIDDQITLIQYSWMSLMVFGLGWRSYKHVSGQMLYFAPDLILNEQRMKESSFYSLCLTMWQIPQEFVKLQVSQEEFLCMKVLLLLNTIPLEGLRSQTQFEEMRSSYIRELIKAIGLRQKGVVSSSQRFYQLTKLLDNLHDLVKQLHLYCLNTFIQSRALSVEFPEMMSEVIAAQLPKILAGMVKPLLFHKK
Compound,"activity change, negative = inhibition",Potency
Oc1ccc(CCNCCCCCCNCCc2ccccc2)cc1O,-9.94% [at 42.5 µM] (inactive),
C=C[Si](OCC)(OCC)OCC,-0.163% (inactive),
O=c1c2ccccc2oc2ccccc12,-4.54% (inactive),
CCCCCCCCCCCCCCCCCCCl,7.9% [at 8.39 µM] (inactive),
CC(=O)Nc1cccc(N)c1,-0.384% (inactive),
Cc1ccc(NC=O)c(C)c1,-4.07% (inactive),
Clc1nc2ccccc2nc1Cl,10.5% (inactive),
CCCc1nc(C)c2c(=O)[nH]c(-c3cc(S(=O)(=O)N4CCN(CC)CC4)ccc3OCC)nn12,3.04% [at 42.5 µM] (inactive),
CCCCCCCCCC(C)C=O (configuration not stated),-14.9% (inactive),
CC(C)(Cc1c[nH]c2ccccc12)NCC(O)COc1ccccc1C#N (configuration not stated),-16.7% [at 42.5 µM] (inactive),
CC(Cc1ccccc1)(NC(=O)CN)c1ccccc1 (configuration not stated),2.64% [at 42.5 µM] (inactive),
O=C(c1ccco1)N1CCNCC1,7.09% [at 42.5 µM] (inactive),
CC(COc1ccccc1)NC(C)C(O)c1ccc(O)cc1 (configuration not stated),2.24% [at 42.5 µM] (inactive),
CCc1cnc(C(=O)O)c(C(=O)O)c1,11.6% (inactive),
CCOc1ccccc1O,8.23% (inactive),
CCC(CC)C(=O)O,10.9% (inactive),
CC[C@H](NC(C)C)[C@H](O)c1ccc(O)c2[nH]c(=O)ccc12,4.42% [at 42.5 µM] (inactive),
CCCCCCC/C=C/C=O,5.1% (inactive),
OCCCO,5.35% (inactive),
CC/C=C/CCO,-13.9% (inactive),
COc1cccc([C@H](O)C2CCN(CCc3ccc(F)cc3)CC2)c1OC,0.42% (inactive),
COc1ccc(C(=O)Nc2ccccc2)cc1[N+](=O)[O-],,54.9 µM (active)
O=C(Cl)c1cc(Cl)cc(Cl)c1,7.2% (inactive),
O=C(Nc1ccc2c(c1)Cc1ccccc1-2)C(F)(F)F,,4.33 µM (active)
O=c1[nH]nc(-c2ccc([N+](=O)[O-])o2)o1,1.71% (inactive),
COc1ccnc2c1CCCCC2S(=O)c1nc2ccccc2[nH]1 (configuration not stated),-24.8% [at 42.5 µM] (inactive),
CCOCCn1c(N2CCCN(C)CC2)nc2ccccc21,4.54% [at 42.5 µM] (inactive),
OCCOc1cccc(OCCO)c1,4.77% (inactive),
C(/C=C/C=C/Nc1ccccc1)=Nc1ccccc1,-2.56% (inactive),

# Tested on: not listed separately
# Test: qHTS assay to identify small molecule antagonists of the progesterone receptor (PR) signaling pathway - cell viability counter screen (AID 1346798); note: nearly all actives have a fitted effect of over 50% in size
# Conditions: PR-UAS-bla HEK293T viability, CellTiter-Glo luminescence, 16 h; series mostly up to 92.4 µM; activity change, negative = cytotoxicity: at the top concentration
# Summary of the method: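 Luminescence readout (CellTiter-Glo, 30 min, RT) of viability in PR-UAS-bla HEK293T cells exposed to compound and R5020 agonist for 16 hr at 37C, 5% CO2; run in the same wells as the beta-lactamase reporter read.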
Compound,"activity change, negative = cytotoxicity",Potency
CO[C@@H]1[C@@H](O[C@@H]2O[C@H](C)[C@@H](O[C@H]3C[C@@](C)(O)[C@@H](O)[C@H](C)O3)[C@H](N(C)C)[C@H]2O)[C@@H](CC=O)C[C@@H](C)[C@@H](O[C@@H]2CC[C@H](N(C)C)[C@@H](C)O2)/C=C/C=C/C[C@@H](C)OC(=O)C[C@H]1OC(C)=O,-29.9% [at 42.5 µM] (inactive),
Oc1ccc(CCNCCCCCCNCCc2ccccc2)cc1O,-8.94% [at 42.5 µM] (inactive),
C=C[Si](OCC)(OCC)OCC,2.64% (inactive),
O=c1c2ccccc2oc2ccccc12,13.4% (inactive),
CCCCCCCCCCCCCCCCCCCl,-19.4% [at 8.39 µM] (inactive),
CC(=O)Nc1cccc(N)c1,-4.36% (inactive),
Cc1ccc(NC=O)c(C)c1,-13.6% (inactive),
Clc1nc2ccccc2nc1Cl,5.96% (inactive),
CC(=O)c1ccc(Cl)c(Cl)c1Cl,-6.14% (inactive),
CCCc1nc(C)c2c(=O)[nH]c(-c3cc(S(=O)(=O)N4CCN(CC)CC4)ccc3OCC)nn12,4.71% [at 42.5 µM] (inactive),
CCCCCCCCCC(C)C=O (configuration not stated),-24.5% (inactive),
Cc1nc2sccn2c(=O)c1CCN1CCC(=C(c2ccc(F)cc2)c2ccc(F)cc2)CC1,-14.4% [at 42.5 µM] (inactive),
CC(Cc1ccccc1)(NC(=O)CN)c1ccccc1 (configuration not stated),-18.9% [at 42.5 µM] (inactive),
O=C(c1ccco1)N1CCNCC1,0.441% [at 42.5 µM] (inactive),
CCc1cnc(C(=O)O)c(C(=O)O)c1,-0.602% (inactive),
CCOc1ccccc1O,-2.84% (inactive),
O=S(=O)(O)c1cc(Cl)c(Cl)cc1Cl,,30.6 µM (active)

Compound,"activity change, negative = cytotoxicity",Potency
O=C(N[C@@H](Cc1ccccc1)[C@@H](O)C(=O)N1C[C@@H](O)[C@@H](O)C1)c1cc2cc(Cl)ccc2[nH]1,28.3% (inactive),
CCC(CC)C(=O)O,1.2% (inactive),
CC[C@H](NC(C)C)[C@H](O)c1ccc(O)c2[nH]c(=O)ccc12,-2.19% [at 42.5 µM] (inactive),
CCCCCCC/C=C/C=O,-14.9% (inactive),
OCCCO,-0.809% (inactive),
CC/C=C/CCO,,31.2 µM (active)
COc1cccc([C@H](O)C2CCN(CCc3ccc(F)cc3)CC2)c1OC,-26.6% (inactive),
N#Cc1ccc(CC(=O)c2cccc(C(F)(F)F)c2)cc1,14% (inactive),
C[C@]12CCC(=O)C=C1[C@@H]1C[C@@H]1[C@H]1[C@@H]3[C@@H]4C[C@@H]4[C@@]4(CCC(=O)O4)[C@@]3(C)CC[C@@H]12,12.5% [at 42.5 µM] (inactive),
COc1ccc(C(=O)Nc2ccccc2)cc1[N+](=O)[O-],3.13% (inactive),
O=C(Cl)c1cc(Cl)cc(Cl)c1,-22.2% (inactive),
O=c1[nH]nc(-c2ccc([N+](=O)[O-])o2)o1,11.2% (inactive),
COc1ccnc2c1CCCCC2S(=O)c1nc2ccccc2[nH]1 (configuration not stated),-5.68% [at 42.5 µM] (inactive),
CCOCCn1c(N2CCCN(C)CC2)nc2ccccc21,-20.2% [at 42.5 µM] (inactive),
OCCOc1cccc(OCCO)c1,-5.47% (inactive),
C(/C=C/C=C/Nc1ccccc1)=Nc1ccccc1,-1.7% (inactive),
